# Experimental data reported in PubChem BioAssay (EPA / NIEHS).
# “And” between values parts separate entries of the source, which are not always exact repeats. Equal entries are not always repeated. Inconclusive results are not listed. Where a structure was tested more than once in an assay, its records may differ in their call. The source made the active and inactive calls. The calls were made as follows, unless noted: active = hit-call score of the fitted dose curve at least 0.9, where 1 is the maximum; inconclusive = response in the unintended direction; inactive = score below 0.9.
# Legend:
# [1] = test system: frog Estrogen Receptor (ER), gene 398734; test: ATG_frER1_XSP2: Attagene TRANS-FACTORIAL Multi-Species (XSP2) HepG2 Assay for frog Estrogen Receptor (ER) (AID 2283821);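 also: hits raise reporter mRNA above DMSO baseline so potency means agonist or activator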
# How it was run: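 Steps: transfect HepG2 with multiple reporter transcription units; treat with chemical for 24 h; isolate RNA, reverse-transcribe, PCR-amplify, label with 6-FAM, digest with HpaI; resolve fragments by capillary electrophoresis. Signal is scored against DMSO.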
# [2] = test system: zebrafish Estrogen Receptor (ER2b), gene 317733; test: ATG_zfER2b_XSP2: Attagene TRANS-FACTORIAL Multi-Species (XSP2) HepG2 Assay for zebrafish Estrogen Receptor (ER2b) (AID 2283823);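 also: fitted upward as reporter gain over DMSO so potency reflects activation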
# How it was run: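 Transfect HepG2 with GAL4-UAS reporter constructs; dose chemicals, 24 h; isolate RNA, RT-PCR, FAM-label, HpaI digest; capillary electrophoresis. Gain-of-signal vs DMSO.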
# [3] = test system: zebrafish Androgen Receptor (AR), gene 100005148; test: ATG_zfAR_XSP2: Attagene TRANS-FACTORIAL Multi-Species (XSP2) HepG2 Assay for zebrafish Androgen Receptor (AR) (AID 2283825);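 also: hits raise reporter mRNA above DMSO so AC50 reflects agonist-type gain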
# How it was run: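 Zebrafish AR–GAL4 chimera transiently expressed with GAL4-UAS reporter in HepG2 cells, co-stimulated with 3 nM 6-alpha-fluorotestosterone and 1.5 nM norgestrel; 24 h dosing, reporter mRNA read by RT-PCR/capillary electrophoresis versus DMSO.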
# [4] = ATG_M_32_XSP2: Attagene TRANS-FACTORIAL Multi-Species (XSP2) HepG2 Assay for M19 Transcription Factor (Internal Marker) (AID 2283826)
# How it was run: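 Read-out: fluorescent reporter mRNA fragments resolved by capillary electrophoresis after RT-PCR, gain-of-signal versus DMSO baseline. Cells were human HepG2 carrying transfected multi-reporter units, exposed 24 h. Medium contained 3 nM 6-alpha-fluorotestosterone plus 1.5 nM norgestrel.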
# [5] = biological target: Estrogen receptor (Homo sapiens) (UniProt P03372); test: ATG_hERa_XSP2: Attagene TRANS-FACTORIAL Multi-Species (XSP2) HepG2 Assay for human Estrogen Receptor (ERa) (AID 2283827)
# Estrogen receptor (Homo sapiens), sequence (P03372 whole entry, looked up, the tested form may be a part): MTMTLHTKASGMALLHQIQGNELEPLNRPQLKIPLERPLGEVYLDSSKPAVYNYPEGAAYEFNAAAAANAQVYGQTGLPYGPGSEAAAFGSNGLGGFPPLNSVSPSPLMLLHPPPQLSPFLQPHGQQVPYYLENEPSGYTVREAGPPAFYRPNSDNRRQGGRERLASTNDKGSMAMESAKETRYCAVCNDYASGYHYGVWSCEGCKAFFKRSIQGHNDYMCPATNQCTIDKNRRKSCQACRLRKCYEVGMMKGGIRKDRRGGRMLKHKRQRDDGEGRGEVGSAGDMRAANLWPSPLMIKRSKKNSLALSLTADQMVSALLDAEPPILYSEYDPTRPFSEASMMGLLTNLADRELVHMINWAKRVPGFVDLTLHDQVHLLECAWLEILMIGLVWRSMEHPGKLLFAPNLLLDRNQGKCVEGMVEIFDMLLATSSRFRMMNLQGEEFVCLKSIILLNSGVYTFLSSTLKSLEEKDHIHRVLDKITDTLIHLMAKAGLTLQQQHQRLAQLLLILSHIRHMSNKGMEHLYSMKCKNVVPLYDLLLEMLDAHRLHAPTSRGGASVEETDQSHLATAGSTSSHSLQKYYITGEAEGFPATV
# How it was run: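 HepG2 cells transiently transfected with multiplexed GAL4-UAS reporters driven by chimeric receptor-Gal4 proteins, dosed 24 h with 3 nM 6-alpha-fluorotestosterone and 1.5 nM norgestrel present. Reporter mRNA by RT-PCR and capillary electrophoresis; gain-of-signal fit versus DMSO.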
# [6] = test system: frog Estrogen Receptor (ER2), gene 100174814; test: ATG_frER2_XSP2: Attagene TRANS-FACTORIAL Multi-Species (XSP2) HepG2 Assay for frog Estrogen Receptor (ER2) (AID 2283828)
# How it was run: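 Multiplexed transactivation in HepG2: frog estrogen receptor fused to Gal4 drives a UAS reporter. Signal is reporter mRNA after 24 h treatment.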
# [7] = biological target: Peroxisome proliferator-activated receptor gamma (Homo sapiens) (UniProt P37231); test: ATG_hPPARg_XSP2: Attagene TRANS-FACTORIAL Multi-Species (XSP2) HepG2 Assay for human Peroxisome Proliferator-activated Receptor gamma (PPARg) (AID 2283829);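 also: actives raise reporter mRNA above DMSO so AC50 reflects PPARg activation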
# Peroxisome proliferator-activated receptor gamma (Homo sapiens), sequence (P37231 whole entry, looked up, the tested form may be a part): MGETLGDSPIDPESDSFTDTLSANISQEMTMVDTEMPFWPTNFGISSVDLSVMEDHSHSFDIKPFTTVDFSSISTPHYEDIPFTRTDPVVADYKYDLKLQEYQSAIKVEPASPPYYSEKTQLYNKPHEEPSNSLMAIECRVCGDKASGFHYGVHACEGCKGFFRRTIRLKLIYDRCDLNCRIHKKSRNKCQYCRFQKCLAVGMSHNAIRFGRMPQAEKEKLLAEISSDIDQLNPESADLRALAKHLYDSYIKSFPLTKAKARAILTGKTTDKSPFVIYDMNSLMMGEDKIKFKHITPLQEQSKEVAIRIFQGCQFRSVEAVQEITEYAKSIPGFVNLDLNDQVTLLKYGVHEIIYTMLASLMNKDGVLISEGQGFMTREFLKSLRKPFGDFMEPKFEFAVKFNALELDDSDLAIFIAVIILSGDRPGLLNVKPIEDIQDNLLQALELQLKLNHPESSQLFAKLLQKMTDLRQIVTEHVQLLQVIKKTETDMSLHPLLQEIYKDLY
# How it was run: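 Transient MRTU transfection, HepG2; TRANS format (exogenous NR-Gal4 chimeras). 24 h chemical exposure with 3 nM 6-alpha-fluorotestosterone and 1.5 nM norgestrel present. Readout: reporter mRNA via RT-PCR/CE fluorescence, up-direction vs DMSO.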
# [8] = biological target: mouse Peroxisome Proliferator-activated Receptor gamma (PPARg), Pparg (gene 19016) (UniProt P37238); test: ATG_mPPARg_XSP2: Attagene TRANS-FACTORIAL Multi-Species (XSP2) HepG2 Assay for mouse Peroxisome Proliferator-activated Receptor gamma (PPARg) (AID 2283830);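 also: hits are gains in reporter mRNA above DMSO so AC50 marks activation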
# mouse Peroxisome Proliferator-activated Receptor gamma (PPARg), Pparg (gene 19016), sequence (P37238 whole entry, looked up, the tested form may be a part): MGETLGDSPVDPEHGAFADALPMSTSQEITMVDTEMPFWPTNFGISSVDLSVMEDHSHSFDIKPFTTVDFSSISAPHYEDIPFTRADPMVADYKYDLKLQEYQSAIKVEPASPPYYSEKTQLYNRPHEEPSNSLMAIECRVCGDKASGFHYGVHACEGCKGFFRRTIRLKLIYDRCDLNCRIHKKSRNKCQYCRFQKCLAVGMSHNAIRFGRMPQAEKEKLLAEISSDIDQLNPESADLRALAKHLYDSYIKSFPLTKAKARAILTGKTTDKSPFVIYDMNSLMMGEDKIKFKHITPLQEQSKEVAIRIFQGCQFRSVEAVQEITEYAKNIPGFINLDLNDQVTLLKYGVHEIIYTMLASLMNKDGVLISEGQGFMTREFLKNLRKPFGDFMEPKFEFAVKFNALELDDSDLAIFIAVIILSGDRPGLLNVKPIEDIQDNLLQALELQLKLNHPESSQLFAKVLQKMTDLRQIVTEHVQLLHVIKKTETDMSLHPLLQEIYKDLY
# How it was run: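 HepG2 cells transiently transfected with GAL4-UAS reporter units for chimeric NR-Gal4 proteins including mouse PPARg, exposed 24 h; medium contained 3 nM 6-alpha-fluorotestosterone and 1.5 nM norgestrel. Reporter mRNA quantified by RT-PCR, HpaI digestion and capillary electrophoresis, vs DMSO.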
# [9] = biological target: zebrafish Thyroid Hormone Receptor alpha (TRa), thraa (gene 30670) (UniProt Q98867); test: ATG_zfTRa_XSP2: Attagene TRANS-FACTORIAL Multi-Species (XSP1) HepG2 Assay for zebrafish Thyroid Hormone Receptor alpha (TRa) (AID 2283832);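 also: actives raise zebrafish TRa-Gal4 reporter transcript above DMSO baseline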
# zebrafish Thyroid Hormone Receptor alpha (TRa), thraa (gene 30670), sequence (Q98867 whole entry, looked up, the tested form may be a part): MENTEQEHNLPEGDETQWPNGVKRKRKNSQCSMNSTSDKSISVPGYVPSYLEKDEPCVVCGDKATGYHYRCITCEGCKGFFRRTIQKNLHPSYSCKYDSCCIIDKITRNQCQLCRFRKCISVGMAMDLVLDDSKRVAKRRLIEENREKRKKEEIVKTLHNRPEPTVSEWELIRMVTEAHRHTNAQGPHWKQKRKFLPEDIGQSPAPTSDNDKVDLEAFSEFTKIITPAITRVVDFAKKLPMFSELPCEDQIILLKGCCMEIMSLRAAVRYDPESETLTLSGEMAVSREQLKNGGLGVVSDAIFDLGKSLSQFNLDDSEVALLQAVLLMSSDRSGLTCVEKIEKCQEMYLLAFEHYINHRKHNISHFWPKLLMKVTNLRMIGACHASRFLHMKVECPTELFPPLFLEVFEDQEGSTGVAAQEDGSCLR
# How it was run: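 Transient transfection of human HepG2 with GAL4-UAS reporter units, then 24 h chemical treatment. RNA isolated, reverse-transcribed, PCR-amplified, FAM-labelled, HpaI-digested and run on capillary electrophoresis. Gain-of-signal relative to DMSO.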
# [10] = test system: zebrafish Peroxisome Proliferator-activated Receptor gamma (PPARg), gene 557037; test: ATG_zfPPARg_XSP2: Attagene TRANS-FACTORIAL Multi-Species (XSP2) HepG2 Assay for zebrafish Peroxisome Proliferator-activated Receptor gamma (PPARg) (AID 2283833);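 also: actives increase reporter signal over DMSO so AC50 reflects activation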
# How it was run: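 Transfect HepG2 with multiplexed GAL4-UAS reporter constructs; dose chemical 24 h; isolate RNA, reverse-transcribe, PCR-amplify, label and digest reporter products; resolve by capillary electrophoresis. Activity taken as increase over DMSO.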
# [11] = test system: turtle Thyroid Hormone Receptor, alpha (TRa), gene 101949057; test: ATG_trTRa_XSP2: Attagene TRANS-FACTORIAL Multi-Species (XSP1) HepG2 Assay for turtle Thyroid Hormone Receptor, alpha (TRa) (AID 2283834);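 also: hits raise reporter mRNA over the DMSO baseline so AC50 marks activators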
# How it was run: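 Readout: reporter mRNA induction, fluorescence after RT-PCR, HpaI digestion and capillary electrophoresis. Transiently transfected HepG2, exogenous NR-Gal4 chimera driving GAL4-UAS reporter, 24 h compound exposure. Activity fitted upward relative to DMSO baseline.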
# [12] = ATG_M_61_XSP2: Attagene TRANS-FACTORIAL Multi-Species (XSP2) HepG2 Assay for M61 Transcription Factor (Internal Marker) (AID 2283835; active = hit-call score of the fitted dose curve at least 0.9, where 1 is the maximum; inactive = score below 0.9;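 also: active means a rise in signal above the DMSO baseline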)
# How it was run: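 First, HepG2 cells are transfected with reporter units under GAL4-UAS control. Next, chemicals are applied for 24 h. Then total RNA is reverse-transcribed, amplified, fluorescently labelled and sized by capillary electrophoresis, with gain of signal scored against DMSO.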
# [13] = biological target: zebrafish Thyroid Hormone Receptor beta (TRb), thrb (gene 30607) (UniProt Q9PVE4); test: ATG_zfTRb_XSP2: Attagene TRANS-FACTORIAL Multi-Species (XSP1) HepG2 Assay for zebrafish Thyroid Hormone Receptor beta (TRb) (AID 2283836)
# zebrafish Thyroid Hormone Receptor beta (TRb), thrb (gene 30607), sequence (Q9PVE4 whole entry, looked up, the tested form may be a part): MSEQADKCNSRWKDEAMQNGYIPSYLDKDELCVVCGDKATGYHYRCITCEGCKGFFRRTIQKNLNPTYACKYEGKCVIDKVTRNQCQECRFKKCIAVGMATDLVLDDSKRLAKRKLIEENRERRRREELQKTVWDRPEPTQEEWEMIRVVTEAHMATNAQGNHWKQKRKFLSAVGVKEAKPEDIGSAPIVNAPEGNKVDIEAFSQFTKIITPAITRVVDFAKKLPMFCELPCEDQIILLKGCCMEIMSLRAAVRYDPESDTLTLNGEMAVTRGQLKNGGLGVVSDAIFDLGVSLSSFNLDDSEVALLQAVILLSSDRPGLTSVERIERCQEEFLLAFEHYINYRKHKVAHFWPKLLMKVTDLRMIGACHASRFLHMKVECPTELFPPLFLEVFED
# How it was run: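 Human liver HepG2, transient MRTU transfection (NR-Gal4 chimeras, GAL4-UAS reporters); 24 h compound exposure; total RNA → oligo(dT) RT → PCR → 6-FAM label → HpaI cut → CE fluorescence. DMSO = negative control/baseline.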
# [14] = biological target: frog Thyroid hormone Receptor alpha (TRa), thra-a (gene 397942) (UniProt P15204); test: ATG_frTRa_XSP2: Attagene TRANS-FACTORIAL Multi-Species (XSP2) HepG2 Assay for frog Thyroid hormone Receptor alpha (TRa) (AID 2283839)
# frog Thyroid hormone Receptor alpha (TRa), thra-a (gene 397942), sequence (P15204 whole entry, looked up, the tested form may be a part): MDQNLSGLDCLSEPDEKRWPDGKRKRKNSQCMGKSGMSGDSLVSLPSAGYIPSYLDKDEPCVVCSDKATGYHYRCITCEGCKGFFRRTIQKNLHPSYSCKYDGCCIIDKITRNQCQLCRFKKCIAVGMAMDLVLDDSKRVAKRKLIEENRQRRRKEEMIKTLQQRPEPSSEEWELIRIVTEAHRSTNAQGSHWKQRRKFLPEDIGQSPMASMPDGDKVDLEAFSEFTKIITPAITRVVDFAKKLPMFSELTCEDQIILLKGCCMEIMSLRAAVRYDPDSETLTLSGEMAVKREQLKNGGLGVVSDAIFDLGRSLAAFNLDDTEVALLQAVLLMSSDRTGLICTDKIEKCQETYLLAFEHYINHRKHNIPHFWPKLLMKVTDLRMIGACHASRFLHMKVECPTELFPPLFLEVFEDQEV
# How it was run: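 Read-out: fluorescent reporter-transcript fragments resolved by capillary electrophoresis after RT-PCR and HpaI cut. Human HepG2 liver cells carry a transfected frog TRα-Gal4 chimera driving a UAS reporter; 24 h exposure, DMSO baseline, positive-direction fit.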
# [15] = test system: chicken Androgen Receptor (AR), gene 422165; test: ATG_chAR_XSP2: Attagene TRANS-FACTORIAL Multi-Species (XSP2) HepG2 Assay for chicken Androgen Receptor (AR) (AID 2283819);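 also: hits raise reporter mRNA above DMSO so potency is for activation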
# How it was run: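 HepG2 cells transiently transfected with chicken AR–GAL4 chimeric reporter constructs, stimulated with 3 nM 6-alpha-fluorotestosterone plus 1.5 nM norgestrel, dosed 24 h. Reporter mRNA quantified by RT-PCR and capillary electrophoresis; gain of signal fitted versus DMSO.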
# [16] = biological target: Nuclear receptor subfamily 1 group I member 2 (Mus musculus) (UniProt O54915); test: ATG_mPXR_XSP2: Attagene TRANS-FACTORIAL Multi-Species (XSP1) HepG2 Assay for mouse Pregnane X Receptor (PXR) (AID 2283831)
# Nuclear receptor subfamily 1 group I member 2 (Mus musculus), sequence (O54915 whole entry, looked up, the tested form may be a part): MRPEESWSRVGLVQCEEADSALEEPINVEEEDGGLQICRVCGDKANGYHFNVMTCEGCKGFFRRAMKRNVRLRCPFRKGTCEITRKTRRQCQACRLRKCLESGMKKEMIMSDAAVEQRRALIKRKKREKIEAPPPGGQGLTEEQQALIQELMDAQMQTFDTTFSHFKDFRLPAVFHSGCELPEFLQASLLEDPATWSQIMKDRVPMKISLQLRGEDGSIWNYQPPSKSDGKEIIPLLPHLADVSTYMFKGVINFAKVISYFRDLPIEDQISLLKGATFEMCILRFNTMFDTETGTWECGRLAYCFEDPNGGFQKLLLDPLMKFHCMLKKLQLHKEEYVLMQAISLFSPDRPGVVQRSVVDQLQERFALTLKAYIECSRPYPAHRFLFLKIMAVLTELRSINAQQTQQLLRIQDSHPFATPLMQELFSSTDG
# How it was run: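 Transient HepG2 transfection, multiplexed GAL4-UAS reporters, NR-GAL4 chimeras. 24 h compound exposure. Readout: reporter mRNA, RT-PCR, fluorescent capillary electrophoresis; positive direction vs DMSO baseline.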
# [17] = biological target: human Thyroid hormone Receptor alpha (TRa), THRA (gene 7067) (UniProt P10827); test: ATG_hTRa_XSP2: Attagene TRANS-FACTORIAL Multi-Species (XSP2) HepG2 Assay for human Thyroid hormone Receptor alpha (TRa) (AID 2283838)
# human Thyroid hormone Receptor alpha (TRa), THRA (gene 7067), sequence (P10827 whole entry, looked up, the tested form may be a part): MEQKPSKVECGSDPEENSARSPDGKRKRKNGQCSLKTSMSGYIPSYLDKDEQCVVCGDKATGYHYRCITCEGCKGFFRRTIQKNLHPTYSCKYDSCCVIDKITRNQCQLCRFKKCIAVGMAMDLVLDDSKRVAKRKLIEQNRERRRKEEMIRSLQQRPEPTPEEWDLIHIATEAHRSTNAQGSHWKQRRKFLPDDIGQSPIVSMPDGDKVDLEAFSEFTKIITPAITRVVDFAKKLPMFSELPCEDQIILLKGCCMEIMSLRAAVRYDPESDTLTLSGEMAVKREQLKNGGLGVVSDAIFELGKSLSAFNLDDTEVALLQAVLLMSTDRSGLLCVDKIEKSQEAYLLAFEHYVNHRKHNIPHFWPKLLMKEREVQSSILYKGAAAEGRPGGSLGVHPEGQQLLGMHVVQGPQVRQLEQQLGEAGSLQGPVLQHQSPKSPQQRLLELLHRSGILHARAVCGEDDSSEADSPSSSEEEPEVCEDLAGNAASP
# How it was run: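 HepG2 cells were transiently transfected with GAL4-UAS reporter units for chimeric human TRa-Gal4 and dosed for 24 hours, with 3 nM 6-alpha-fluorotestosterone and 1.5 nM norgestrel present. Reporter mRNA was quantified by RT-PCR, FAM labelling and capillary electrophoresis, with gain of signal fitted versus DMSO.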
# [18] = ATG_M_19_XSP2: Attagene TRANS-FACTORIAL Multi-Species (XSP2) HepG2 Assay for M32 Transcription Factor (Internal Marker) (AID 2283822)
# How it was run: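 Internal background marker in a multi-species nuclear receptor TRANS panel: transfected HepG2 cells exposed 24 h, with 3 nM 6-alpha-fluorotestosterone and 1.5 nM norgestrel present. Readout is RT-PCR of reporter transcripts resolved by capillary electrophoresis, gain-of-signal versus DMSO.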
compound,measurement,setting,value
[Cl][Sn]([c]1ccccc1)([c]1ccccc1)[c]1ccccc1,AC50,[1],0.925 µM (active)
same,outcome,[2],inactive
same,outcome,[3],inactive
same,outcome,[4],inactive
same,outcome,[5],inactive
same,outcome,[6],inactive
same,AC50,[7],41 nM (active)
same,AC50,[8],184 nM (active)
same,AC50,[9],0.925 µM (active)
same,outcome,[10],inactive
same,outcome,[11],inactive
same,outcome,[12],inactive
same,outcome,[13],inactive
same,outcome,[14],inactive
CCOP(=S)(OCC)O/N=C(\C#N)c1ccccc1,AC50,[15],17.8 µM (active)
same,outcome,[15],inactive
same,outcome,[1],inactive
same,AC50,[2],19 µM (active) and 8.31 µM (active)
same,AC50,[6],16.1 µM (active) and 2.28 µM (active)
same,AC50,[7],27.4 µM (active) and 10.3 µM (active)
same,AC50,[8],22.4 µM (active) and 15.5 µM (active)
same,AC50,[16],4.3 µM (active) and 2.37 µM (active)
same,outcome,[9],inactive
same,outcome,[10],inactive
same,outcome,[11],inactive
same,outcome,[12],inactive
same,outcome,[13],inactive
same,outcome,[17],inactive
same,outcome,[14],inactive
COCCl,outcome,[15],inactive
same,AC50,[1],19.8 µM (active)
same,outcome,[1],inactive
same,outcome,[18],inactive
same,AC50,[2],65.6 µM (active)
same,outcome,[2],inactive
same,outcome,[3],inactive
same,AC50,[6],61.9 µM (active)
same,outcome,[6],inactive
same,outcome,[7],inactive
same,outcome,[8],inactive
same,AC50,[16],7.08 µM (active)
same,outcome,[16],inactive
same,outcome,[10],inactive
same,outcome,[11],inactive
same,outcome,[17],inactive
same,outcome,[14],inactive
